# An excerpt weighted towards active compounds, which were near 2.4% of everything screened.
# Hsp90 Hop PPI: changes Hsp90-Hop TPR2A binding signal, up or down; AlphaScreen TPR2A-His6 binding biotin-Hsp90 C-terminal peptide; Potency, µM (top dose mostly 57 µM), for the others: at the highest dose activity change, negative = inhibition; 71,000 tested, 0.44% active; AID 595; active = well fitted curve in either direction with a large enough effect; inconclusive = small, poorly fitted or top-dose-only effect, or another doubt; also: potency is read from the fitted curve at half-maximal effect; % is scaled to controls: 0 for no effect and ±100 for the full control effect
# Tau fil binding: tau filament binding; P10636; Potency, µM (doses to about 57.1 µM), without a hit: at the top dose activity change, negative = inhibition; recombinant tau filaments, thioflavin S fluorescence, 15 h; filaments grown with octadecylsulfate alongside compound; AID 596; 71,000 tested, 2% active;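 also: potency is read from the fitted curve at half-maximal effect; % is scaled to controls: 0 for no effect and ±100 for the full control effect; actives lower thioflavin S fluorescence by blocking filaments or displacing dye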
# Target sequence (P10636 whole entry, looked up): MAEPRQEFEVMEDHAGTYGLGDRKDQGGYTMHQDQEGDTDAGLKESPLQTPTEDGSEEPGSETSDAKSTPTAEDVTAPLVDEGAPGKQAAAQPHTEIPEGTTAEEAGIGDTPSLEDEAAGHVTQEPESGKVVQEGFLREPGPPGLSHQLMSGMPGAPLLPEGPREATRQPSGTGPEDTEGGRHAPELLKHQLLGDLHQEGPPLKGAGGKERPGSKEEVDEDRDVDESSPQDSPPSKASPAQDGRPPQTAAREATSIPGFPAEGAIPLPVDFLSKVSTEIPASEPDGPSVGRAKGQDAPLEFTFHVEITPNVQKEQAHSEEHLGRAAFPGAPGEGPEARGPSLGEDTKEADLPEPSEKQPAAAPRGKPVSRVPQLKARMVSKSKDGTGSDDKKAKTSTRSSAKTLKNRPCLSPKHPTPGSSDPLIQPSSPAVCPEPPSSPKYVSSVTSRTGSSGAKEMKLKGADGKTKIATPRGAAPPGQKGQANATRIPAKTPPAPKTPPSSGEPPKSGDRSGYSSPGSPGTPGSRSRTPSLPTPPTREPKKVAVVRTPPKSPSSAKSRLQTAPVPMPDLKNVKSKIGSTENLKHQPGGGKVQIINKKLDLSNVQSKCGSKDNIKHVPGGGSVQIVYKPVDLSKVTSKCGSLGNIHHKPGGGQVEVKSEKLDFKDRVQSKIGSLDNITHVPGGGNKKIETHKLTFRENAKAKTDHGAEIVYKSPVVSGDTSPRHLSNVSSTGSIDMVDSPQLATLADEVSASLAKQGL
#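 His-tagged recombinant human tau (exons 2, 3 and 10 included), 1 uM, was induced to fibrillize by 30 uM sodium octadecylsulfate with compound present. After 15 h at 37 C, thioflavine S fluorescence (ex 450, em 510 nm) was read.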
# Pol III holo inh: DNA polymerase III holoenzyme inhibition | 71,000 tested, 0.25% active | Potency, µM (top dose mostly 57.1 µM), for inactives: at the highest dose activity change, negative = inhibition | AID 603 | reconstituted DNA polymerase III holoenzyme replication, biochemical; also: potency is read from the fitted curve at half-maximal effect; % is scaled to controls: 0 for no effect and ±100 for the full control effect
#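 Reconstituted *E. coli* holoenzyme (0.35 nM Pol III, 1 nM beta, 154 nM SSB, 2 nM primase) was preincubated with compound for 15 min at RT. Synthesis on 1.4 nM ssM13Gori ran 35 min, then was stopped with PicoGreen/EDTA and read as dsDNA fluorescence.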
# TsaE inh: YjeE (TsaE) inhibition, E. coli. P0AF67. purified YjeE enzyme, qHTS inhibition assay. Potency, µM. 71,000 tested, 0.05% active
#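 Fluorescence polarization of a BODIPY Texas Red–ADP probe (2 uM) bound to purified YjeE (10 uM) was read after 15 min room-temperature incubation with compounds. Loss of polarization marks inhibitors; ADP serves as titrated control.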
# BRCT PPI green: blocks human BRCA1 BRCT binding to phosphopeptide, green readout; BRCA1 BRCT-phosphopeptide binding, green fluorescence polarization; Potency, µM (series often up to 76.9 µM), inactives show at the top dose activity change, negative = inhibition, hits mostly inhibitors; 75,000 tested, 0.05% active; AID 875;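 also: potency is read from the fitted curve at half-maximal effect; plate controls were peptide without protein for full effect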
#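 Compounds were incubated for 12 min at room temperature with a complex of 100 nM fluorescein-tagged pBACH1 decapeptide and 250 nM His-tagged BRCT protein. Buffer was phosphate pH 7.3 with EDTA, DTT and Tween 20. Disruption of binding lowers the polarization signal.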
# BRCT inh red: BRCT-phosphoprotein interaction inhibition (red fluorophore); BRCT-phosphopeptide binding, red fluorescence polarization; AID 892; Potency, µM (series often up to 76.9 µM), without a hit: at the top dose activity change, negative = inhibition, hits mostly inhibitors; 75,000 tested, 0.03% active; P38398; also: % is scaled to controls: 0 for no effect and ±100 for the full control effect
#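 Rhodamine-labelled pBACH1 10-mer (100 nM) bound to BRCT domain (100 nM) at pH 7.3; compounds incubated 12 min room temperature, polarization read. Free peptide defines full inhibition; unlabelled decapeptide titrated as control.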
# The depositor's hits bear a star; i = inactive; ? = inconclusive; / = no result given; [ ] = another dose, or the depositor's remark. Unless noted, calls follow the shape of the dose curve; as a rule, active = well fitted curve in the direction sought with a large enough effect; inconclusive = small, poorly fitted or top-dose-only effect, or another doubt; inactive = no such curve, though single readings can be large; an effect the other way counts as inactive or inconclusive.
SMILES,Hsp90 Hop PPI,Tau fil binding,Pol III holo inh,TsaE inh,BRCT PPI green,BRCT inh red
CCOC(=O)C(C(C)=O)c1c(Br)c(O)c(O)c2c(C(=O)c3ccc(C)cc3)coc12 (configuration not stated),?,10µM*,5.7%,i,1.7%,-0.2%
N#Cc1c(-c2ccco2)c2c([nH]c1=S)CCCC2,-6.6%,31.6µM*,-25.9%,i,8.4%,-2.5%
CN(C)c1ccc(-c2ccc3ncnc(N4CCNCC4)c3c2)cc1,-6.4%,12.6µM*,-13.4%,i,-1.5%,-2.1%
CN(C)c1ccc(N=Cc2ccco2)cc1,?,12.6µM*,-0.1%,i,0.2%,-0.8%
CCOc1cc(N2CCOCC2)c(OCC)cc1NC(=O)c1cc(-c2ccco2)nc2ccccc12,-17.0%,10µM*,-0.2%,i,-2.6%,-0.6%
C[N+](C)(C)c1ncnc2c1ncn2[C@@H]1CCCCO1,-3.9%[11 µM],-0.5%[11.4 µM],-3.3%[11.4 µM],i,-0.3%[15.4 µM],0.7%[15.4 µM]
N#Cc1c(N)nc2c(c1-c1ccco1)CCCCC2,-2.0%,29.3%,-1.1%,i,-0.1%,1.3%
Nc1ccc(N=Nc2ccccc2)c(N)c1,?,1.58µM*,-3.9%,i,0.1%,0.8%
CC(C)N=c1cc2n(-c3ccc(Cl)cc3)c3ccccc3nc-2cc1Nc1ccc(Cl)cc1,-7.4%[26 µM],0.126µM*,-7.4%[25.6 µM],i,-0.2%[34.4 µM],-0.6%[34.4 µM]
CCOC(=O)Nc1ccc2c(c1)N(C(=O)N1CCN(C)CC1)c1ccccc1S2,?,15.8µM*,1.2%,i,-3.7%,-0.7%
C=CCN1CCc2c(cc(O)c(O)c2Br)[C@H](c2ccccc2)C1,10µM*,-4.0%,-11.7%,i,-1.6%,-2.2%
C=CCOC(=O)c1sc(N2C(=O)c3oc4ccccc4c(=O)c3C2c2ccco2)nc1C (configuration not stated),-2.7%,10µM*,-7.3%,i,0.5%,-1.0%
Cc1ccc(S(=O)(=O)Oc2ccc(N=Nc3ccc(-c4ccc(N=Nc5c(O)ccc6cc(S(=O)(=O)O)cc(S(=O)(=O)O)c56)c(C)c4)cc3C)cc2)cc1,0.0501µM*,0.01µM*,31.6µM*,i,6.7%,2.6%
CN(C)c1ccc(-c2nc(N3CCNCC3)c3ccccc3n2)cc1,-6.5%,3.16µM*,-9.9%,i,-1.4%,0.3%
O=C1c2ccccc2C(O)N1Cc1ccco1 (configuration not stated),-4.4%,6.2%,-5.8%,i,0.2%,-1.4%
CCOC(=O)CN1CC23C=CC(O2)C(C(=O)Nc2ccc(OC)cc2OC)C3C1=O (configuration not stated),-3.2%,-9.6%,-1.3%,i,-0.8%,-0.3%
CCOC(=O)CN1CC23C=CC(O2)C(C(=O)Nc2cc(OC)ccc2OC)C3C1=O (configuration not stated),-3.6%,12.6µM*,3.5%,i,-0.7%,-1.1%
CC[C@]1(O)C[C@H]2CN(CCc3c([nH]c4ccccc34)[C@](C(=O)OC)(c3cc4c(cc3OC)N(C)[C@@H]3[C@](O)(C(=O)OC)[C@H](OC(C)=O)[C@]5(CC)C=CCN6CC[C@]43[C@@H]65)C2)C1,-7.6%,-8.2%,-8.0%,i,-2.5%,1.1%
CC(C)n1c(=N)c(C(=O)NCCc2ccccc2)cc2c(=O)n3ccccc3nc21,2.2%,3.16µM*,-9.0%,i,-2.8%,0.3%
CN(C)c1ncnc2ccc(-c3ccoc3)cc12,-2.2%,4.9%,-10.3%,i,-1.5%,1.3%
COc1cc(O)c2c(=O)c(O)c(-c3ccc(O)c(O)c3)oc2c1,/,/,/,/,1.1%,1.6%
O=C(Nc1ccc2c(c1)OCCO2)c1ccc2nccnc2c1,-10.4%,-5.0%,-3.3%,i,-1.4%,0.1%
O=C(Nc1cccc(-c2cnc3ccccc3n2)c1)c1ccco1,-6.5%,31.6µM*,-11.2%,i,0.4%,-0.1%
Cc1ccc(C2NC(=O)NC3=C2CCc2ccccc23)cc1 (configuration not stated),0.4%,20µM*,-6.8%,i,-0.3%,-0.3%
CCOc1ccc(NCC(=O)Nc2ccc(C)cc2C)cc1,-13.5%,31.6µM*,-3.0%,i,-6.1%,0.1%
CN(C)c1ccc(-c2ccc3ncnc(N(C)C)c3c2)cc1,-3.7%,5.01µM*,1.2%,i,0.0%,-0.7%
Cn1c(=O)c(C(=O)CN2CCCc3ccccc32)c(N)n(Cc2ccccc2)c1=O,?,25.1µM*,1.3%,i,2.7%,1.7%
